Measured values: PubChem BioAssay AID624330 (Southern Research Specialized Biocontainment Screening …, 2012)
The campaign covered roughly 340,000 compounds. About 2,100 (0.62%) were called active.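 Rule for the calls: active = first-screen hits whose inhibition reached a set limit at any dose in the follow-up dose series; inconclusive = inhibition above the set first-screen limit but never retested; inactive = the rest.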 Not all results are given here. Results with a measured potency or affinity are listed apart.

target: Rac GTPase-activating protein 1 (Homo sapiens) (UniProt Q9H0H5); experiment: blockers of MgcRacGAP-driven Rac1 GTP hydrolysis – biochemical, ADP Hunter fluorescence, primary and confirmatory, confirmation (AID 624330); conditions: MgcRacGAP-stimulated Rac1 GTP hydrolysis, at 30 µM, hits give high values, GST-tagged Rac1 F28L mutant substrate;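 note: fluorescence reports GDP produced by GAP-driven GTP hydrolysis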
Sequence (Q9H0H5 whole entry, looked up): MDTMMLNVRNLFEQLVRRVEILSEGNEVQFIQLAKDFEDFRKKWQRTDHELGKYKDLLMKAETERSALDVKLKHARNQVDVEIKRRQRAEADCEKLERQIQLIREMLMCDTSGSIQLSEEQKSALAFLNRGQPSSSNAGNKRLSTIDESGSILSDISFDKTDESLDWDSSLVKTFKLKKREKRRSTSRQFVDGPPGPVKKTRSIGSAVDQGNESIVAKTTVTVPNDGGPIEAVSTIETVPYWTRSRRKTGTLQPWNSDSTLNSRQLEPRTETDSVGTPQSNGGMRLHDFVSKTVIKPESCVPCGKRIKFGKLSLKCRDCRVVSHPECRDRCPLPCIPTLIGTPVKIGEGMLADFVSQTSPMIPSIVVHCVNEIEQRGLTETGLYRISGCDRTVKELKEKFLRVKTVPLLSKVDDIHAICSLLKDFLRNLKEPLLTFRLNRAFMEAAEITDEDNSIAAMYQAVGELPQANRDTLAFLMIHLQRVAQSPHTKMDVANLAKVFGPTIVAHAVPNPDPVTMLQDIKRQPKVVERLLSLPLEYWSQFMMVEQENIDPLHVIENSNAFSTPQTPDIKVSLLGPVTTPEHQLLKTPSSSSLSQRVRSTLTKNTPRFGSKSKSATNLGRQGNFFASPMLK

inhibition, inactive:
CSc1nc(C)c(C(=O)C[n+]2ccccc2)cc1C#N 5.97%
FC(F)(F)c1cccc(N2CCN(Cc3ccoc3)CC2)c1 9.97%
COc1ccc(-n2c(=S)[nH]c3cc(C(=O)O)ccc3c2=O)cc1 1.88%
COc1cc(S(N)(=O)=O)c(OC)cc1N 7.46%
Cc1cc(N=Nc2c(O)c3ccccc3[nH]c2=O)ccc1N=Nc1ccc(C(=O)N(C)C)cc1 6.51%
COc1ccc(C(=O)c2ccc(OC)c(N)c2)cc1N 4.59%
Cc1ccc(N=Nc2ccc(N)cc2C)c(S(N)(=O)=O)c1 13.8%
COc1ccc(N=Nc2ccc(N)nc2N)cc1 18.6%
COc1ccc(OC)c(N)c1 18.5%
CCCNS(=O)(=O)c1ccc(CCC(=O)NCCc2ccc(OC)c(OC)c2)cc1 1.4%
NC(N)=NC1=NC(=O)/C(=C/c2ccccc2-n2cccn2)S1 10.9%
CC1(C)CC(=O)C(C=Nc2ccc(NC3=C(C#N)C(=O)CC(C)(C)C3)cc2)=C(O)C1 7.44%
CC(/C=N/O)Cc1ccc2c(c1)OCO2 (configuration not stated) 2.11%
COc1ccc(C2C(C(=O)NCc3ccco3)c3ccccc3C(=O)N2C)cc1 (configuration not stated) 0.04%
CC1=C(C(=O)N(C)C)CC(CC(=O)NC2CCCC2)C(=O)N1CCC1=CCCCC1 (configuration not stated) 14.5%
O=C(CNC(=O)c1ccccc1Br)N/N=C/c1cccs1 0.32%
CCn1c2ccccc2c2cc(NC(C)=O)ccc21 6.13%
CCn1c2ccccc2c2cc(CC(N)=O)ccc21 8.07%
CCCC(=O)Nc1ccc2c(c1)c1ccccc1n2CC 10.5%
CCn1c2ccccc2c(=O)c2ccccc21 5.08%
COc1ccc(CNCc2ccc3ccccc3c2)c(OC)c1 28.9%
COc1cccc(CNCc2ccc(OC)cc2OC)c1 22.9%
CCn1c2ccccc2c2cc(NC(=O)CC(C)=O)ccc21 8.51%
CCn1c2ccccc2c2cc(CNCCCN3CCOCC3)ccc21 20.3%
CC1=CC(C)(C)NC(=S)N1c1cccc2ccccc12 12.8%
O=C(O)CSc1nnc(Nc2ccccc2)n1-c1ccccc1 1.56%
COc1ccc(/C=C2\SC(=S)N(CC(=O)OCC(=O)Nc3ccc(C)cc3Cl)C2=O)cc1 1.09%
CN1C[C@@H]2[C@@H]3C(=O)N(Cc4ccccc4)C(=O)[C@@H]3[C@](C)(C1=O)N2C(=O)c1ccc(Br)cc1 5.77%
CCC(C(=O)OCC(=O)c1ccc(OC)cc1OC)c1ccccc1 (configuration not stated) 5.77%
COc1ccccc1C(=O)NC(=O)COC(=O)c1nc(Cl)ccc1Cl 8.9%
Cc1cc(F)ccc1S(=O)(=O)N1CCCOC1CNC(=O)C(=O)NCc1ccc2c(c1)OCO2 (configuration not stated) 2.65%
CCOC(=O)c1ccc(NC(=O)CC2OCCN(CC)C2=O)cc1 (configuration not stated) 7.78%
CC(C)C(=O)Nc1cc(S(=O)(=O)Nc2cccc(Cl)c2)ccc1Cl 12.6%
CCCCc1c(C)c(C#N)c2nc3ccccc3n2c1Nc1c(C)n(C)n(-c2ccccc2)c1=O 8.78%
COc1cc(/C=C/C(=O)OCC(=O)Nc2ccc3c(c2)OCCO3)ccc1OCC#N 5.37%
COc1cccc(/C=C/C(=O)OCC(=O)Nc2ccc3c(c2)OCCO3)c1 14.2%
COc1ccc(/C=C/C(=O)OCC(=O)Nc2ccc3c(c2)OCO3)cc1 10.3%
COc1cccc(/C=C/C(=O)OCC(=O)Nc2ccc3c(c2)OCO3)c1 13%
CCOC(=O)CC1C(=O)NCCN1C(=S)NC(=O)c1ccccc1OC (configuration not stated) 3.14%
CCN(CC(=O)Nc1ccc(NC(C)=O)cc1)C(=O)c1cn(-c2ccccc2)nc1-c1cccs1 7.68%
COc1ccc(C)cc1NC(=O)NC1CC(=O)N(c2ccc3c(c2)OCCO3)C1 (configuration not stated) 10.3%
CC(/C=C/c1ccccc1)=N/O 4.32%
CCOc1ccc(/C=C\C(C)=N\O)cc1 8.33%
COc1ccc(Cl)cc1C(=O)NCCN1CCOCC1 3.67%
Cc1cccc(NS(=O)(=O)c2ccc(C)c(C(=O)NCC(c3ccco3)N3CCCCC3)c2)c1 (configuration not stated) 4.69%
COc1ccc(/C(C)=N/Nc2ccc(C(=O)O)cc2)cc1OC -0.19%
C/C(=N\NC(=O)c1ccccc1F)c1cccc(NC(=O)c2ccccc2)c1 4.16%
C/C(=N\NC(=O)c1ccccc1F)c1cccc(NC(=O)c2ccc(C)cc2)c1 5.2%
CC(=O)c1ccc2c(c1)N(C)c1ccccc1S2 18.2%
C/C(=N\Nc1ccc(C(=O)O)cc1)c1ccc(Br)cc1 14%
C=CC(=O)N1c2ccccc2Sc2ccc(NC(=O)OCC)cc21 6.2%
COC(=O)c1ccc2c(c1)NC(=O)c1ccccc1S2 8.59%
CCOC(=O)Nc1ccc2c(c1)N(C(=O)CN(C)C)c1ccccc1S2 -22.2%
Cc1ccc(CN2[C@@H](Cc3ccccc3)C(=O)CS2(=O)=O)cc1 3.43%
O=C(NNC(=O)c1n[nH]c2ccccc12)c1ccccc1 4.79%
CN1CCN(c2cc(C(F)(F)F)nc(-c3ccccn3)n2)CC1 1.81%
C=CCn1c(SCc2ccc(C(=O)OC)cc2)nnc1-c1sc(N)nc1C 3.61%
COc1ccccc1CCNC(=O)NC1CCCCC1 3.38%
Cc1ccccc1N(CC(=O)NCCc1ccccc1)C(=O)c1ccc(N2CCCC2)nc1 -2.74%
COc1cccc(OC)c1C(=O)NC(=S)NCc1cccnc1 6.24%
CCC1CCCCN1C(=O)COc1ccc2c(c1)OCO2 (configuration not stated) 2.24%
Cc1ccc(C(=O)c2c3ccc([N+](=O)[O-])cc3[n+]([O-])n2CCCN)cc1 8.83%
CC(=O)Nc1cccc(/C(C)=N/NC(=O)c2ccc(O)cc2)c1 0.87%
C/C(=N\NC(=O)c1ccc(O)cc1)c1cccc(NC(=O)c2ccc(Cl)cc2)c1 8.52%
Cc1cccc(C(=O)Nc2cccc(C(=O)N3CCOCC3)c2)c1 -5.11%
COCCNC(=S)Nc1cc(OC)c(NC(=O)c2ccco2)cc1OC 3.43%
COCCNC(=S)Nc1cc2oc3ccccc3c2cc1OC 17.8%
CC(=O)N1CCc2c(sc(NC(=O)Cc3ccc(C)cc3C)c2C#N)C1 -2.35%
COc1ccc(/C=N/NC(=O)c2nc(-c3ccccc3)cc(-c3ccccc3)n2)cc1O 24.5%
COc1ccc(/C=N/NC(=O)c2nc(-c3ccccc3)n(-c3ccccc3)n2)cc1 -5.29%
COc1ccc(/C=N/NC(=O)c2nc(-c3ccccc3)cc(-c3ccccc3)n2)cc1OC 11.2%
Cc1cccc(-n2cnc(C(=O)N/N=C/c3ccccc3)c2)n1 6.69%
Cc1cc(C(=O)N/N=C/c2c(C)nn(-c3ccccc3)c2C)n[nH]1 -3.78%
COc1ccc(/C=N/NC(=O)c2nc(-c3ccccc3)n(-c3ccccc3)n2)cc1OC 6.46%
Cc1cccc(-n2cnc(C(=O)N/N=C\c3ccc(Br)cc3)c2)n1 12.1%
Cc1nn(-c2ccccc2)c(C)c1-c1cc(C(=O)N/N=C/c2ccc(O)cc2)[nH]n1 19.3%
O=C1CCC2(CC1)NC(=O)N(c1ccccc1)N2 -10.2%
O=C1CNC(=S)N1CCOc1ccccc1 -1.2%
COc1ccc(S(=O)(=O)Nc2cc(C(=O)NCCC(C)C)ccc2N2CCOCC2)cc1 -3.38%
CCOc1ccc(-c2cc(C(=O)N3CCCC3)c3ccccc3n2)cc1 1.87%
CCOC(=O)COc1ccccc1-c1ccno1 5.09%
COc1ccc(S(=O)(=O)Cc2ccc(C(=O)NCC(OC)OC)o2)cc1 5.28%
CCC1C(=O)NCCN1C(=O)c1cc(COc2cc(C)ccc2C)on1 (configuration not stated) 13.8%
O=C(NCc1cccnc1)c1ccccn1 3.14%
O=C(Nc1cnccn1)Nc1ccc(Cl)cc1Cl -2.37%
O=C(CCc1c[nH]c2ccccc12)NCCc1ccccc1 7.24%
O=C(CCc1c[nH]c2ccccc12)NCCc1ccc(Cl)cc1 6.06%
Cc1ccc(NC(=O)C(OC(=O)c2cnc(C)cn2)c2ccccc2)c([N+](=O)[O-])c1 (configuration not stated) 4.33%
O=C(COc1ccc2cc(Br)ccc2c1)N1CCCC1 8.08%
COc1ccc(-c2[nH]ncc2-c2csc(C)n2)c(O)c1 13.3%
CCCOC(=O)c1ccc(Oc2c(-c3ccc(O)cc3O)n[nH]c2C)cc1 19.3%
Cc1[nH]nc(-c2ccc(O)c(C)c2O)c1Oc1ccccc1 18.4%
CCOc1ccc(-c2n[nH]c(C)c2Oc2ccc(OC)cc2)c(O)c1 11%
O=S(=O)(N/N=C\c1ccccc1O)c1ccc(Cl)cc1 6.73%
O=C1CC(C(=O)Nc2ccc(Cl)cc2)S/C(=N\N=C\c2ccco2)N1 (configuration not stated) 10.6%
c1ccc(CCNc2ccnc3cc4ccccc4cc23)cc1 13.8%
COc1ccc(Nc2ccnc3ccccc23)cc1 3.59%
